In PubChem BioAssay AID651789 (National Center for Advancing Translational Sciences (NCATS), 2012):
Inconclusive results are not listed. Calls of active or inactive are those of the source. The call rests on the fitted dose curve; in most records, active means well fitted inhibition curve with a large enough effect; inconclusive means small, poorly fitted or top-dose-only effect; inactive means no such curve, though single readings can be large or run the other way.

Assay: Acumen qHTS Assay for Inhibitors of the mTORC1 Signaling Pathway in WT MEF Cells: Hit Validation; further: nearly all actives have a fitted effect of over 60% in size;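 on activity change, negative = inhibition: phospho-rpS6 Ser235/236 immunofluorescence normalised to propidium iodide cell stain; percent of cells above a cutoff set by 7.5 nM rapamycin treated wells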
Conditions: Acumen imaging; series mostly up to 37.3 µM; activity change, negative = inhibition: at the top concentration
Outline: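 Read-out is immunofluorescent phospho-rpS6 (Ser235/236) normalised to PI-stained cell number, reported as % active cells using a 7.5 nM rapamycin threshold. Cells: WT or Tsc2-/-, p53-/- MEFs, compound-exposed 24 h at 37C; PI count also tracks viability.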
Potency means the concentration at half of the fitted maximal effect.

Row | Compound | activity change, negative = inhibition | Potency
1 | CC1C(=O)Nc2ccc(S(=O)(=O)Nc3ccccc3Br)cc2NC1=O (configuration not stated) | 32.8% (inactive) | 
2 | Cc1ccc(NC(=O)CCNS(=O)(=O)c2cccc3nonc23)cc1Cl | -0.763% (inactive) | 
3 | CCCCS(=O)(=O)c1oc(-c2ccc(F)cc2)nc1S(=O)(=O)c1ccccc1 |  | 0.656 µM (active)
4 | O=C(Cn1c(=O)c2cccn2c2ccccc21)NCc1ccccc1F | 18.4% (inactive) | 
5 | O=C(NCCN1CCN(c2cccc(Cl)c2)CC1)Nc1ccccc1C(F)(F)F | 59.5% (inactive) | 
6 | Cc1cc(NCc2ccc(Cl)cc2)n2cnnc2n1 | -27.1% (inactive) | 
7 | O=C(CCCn1ccc2cc(S(=O)(=O)N3CCCC3)ccc21)NCc1ccc(Cl)cc1 | -26.8% (inactive) | 
8 | CCCCCCCCCCCCCCC[C@H](O)[C@@H](N)CO | -6.82% (inactive) | 
9 | CCCCNC(=O)CSc1nc2nc(C)c(Cc3ccccc3C)c(C)n2n1 | 17.8% (inactive) | 
10 | CCN(c1ccccc1)S(=O)(=O)c1cc(C(=O)Nc2ccc(Br)cc2)ccc1F |  | 13.1 µM (active)
11 | Cc1ccc2sc(N(CCCN(C)C)C(=O)c3ccco3)nc2c1C | -15.6% (inactive) | 
12 | COCc1oc2ccc(NS(=O)(=O)c3ccc(C)cc3)cc2c1C(=O)OC |  | 5.85 µM (active)
13 | Cc1ccc(C)c(NC(=O)Nc2cc3c(cc2N2CCCCC2)n(C)c(=O)n3C)c1 | -3.45% (inactive) | 
14 | COc1ccc(C(=O)N2CCN(C(=O)COc3ccc(Br)cc3)CC2)cc1OC | 3.49% (inactive) | 
15 | Cc1ccc(CNS(=O)(=O)c2cc(C(=O)Nc3cccc(C(F)(F)F)c3)ccc2F)cc1 | -27% (inactive) | 
16 | CCOC(=O)c1c(NC(=O)c2cc(CC)on2)sc(C(C)=O)c1C | 13.1% (inactive) | 
17 | CC1=Nc2cc(C(=O)NC3CCCC3)ccc2Sc2ccc(Cl)cc21 |  | 0.826 µM (active)
